Assay outcomes: PubChem, National Center for Advancing Translational Sciences (NCATS)
RORg inh: blocks mouse ROR gamma transcriptional activity; P51450; actives 5.4% (n = 310,000); Drosophila S2 Gal4-RORgamma UAS-luciferase reporter, 20 h; Potency, µM (top dose mostly 53.6 µM), hits mostly inhibitors; AID 2551; also: nearly all actives have a fitted effect of over 60% in size
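Luminescence from a UAS-regulated Photinus luciferase reporter in stably transfected Drosophila Schneider cells is measured; decreased signal marks ROR gamma inhibition. Fusion expression is induced by 700 uM copper sulfate for 20 hr.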
TDP1 block: inhibitors of human tyrosyl-DNA phosphodiesterase TDP1; recombinant TDP1, AlphaScreen DNA substrate cleavage; Potency, µM (top dose mostly 130 µM), usual class: inhibitors; actives 0.28% (n = 350,000); also: nearly all actives have a fitted effect of over 40% in size
Target sequence (Q9NUW8 whole entry, looked up): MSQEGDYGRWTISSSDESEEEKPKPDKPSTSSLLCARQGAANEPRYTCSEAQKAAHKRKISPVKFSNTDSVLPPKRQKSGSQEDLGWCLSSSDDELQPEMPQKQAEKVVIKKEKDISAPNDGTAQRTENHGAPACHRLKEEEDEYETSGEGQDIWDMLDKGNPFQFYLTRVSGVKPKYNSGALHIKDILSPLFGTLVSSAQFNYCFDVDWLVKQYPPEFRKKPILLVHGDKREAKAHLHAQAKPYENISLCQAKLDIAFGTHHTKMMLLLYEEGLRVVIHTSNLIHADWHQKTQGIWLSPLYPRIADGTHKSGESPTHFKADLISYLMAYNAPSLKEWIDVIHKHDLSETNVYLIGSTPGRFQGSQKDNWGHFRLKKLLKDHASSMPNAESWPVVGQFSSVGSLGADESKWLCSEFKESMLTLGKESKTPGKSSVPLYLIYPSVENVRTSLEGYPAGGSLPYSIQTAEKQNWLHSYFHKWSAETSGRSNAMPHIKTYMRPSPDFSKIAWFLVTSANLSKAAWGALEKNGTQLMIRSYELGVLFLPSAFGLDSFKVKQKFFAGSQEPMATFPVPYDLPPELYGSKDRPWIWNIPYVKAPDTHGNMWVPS
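Here, a 5' biotin and 3' phosphotyrosine-FITC DNA oligonucleotide reports Tdp1 activity: intact substrate bridges AlphaScreen beads, while cleavage leaves a 3' phosphate and drops signal. All incubations at room temperature.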
TDP1 cell noCPT: qHTS for Inhibitors of human tyrosyl-DNA phosphodiesterase 1 (TDP1): qHTS in cells in absence of CPT. Potency, µM (titrated, usually from 46.2 µM), actives largely listed as inhibitors. actives 15% (n = 420,000). AID 686978, 2013. DT40 Tdp1-/- hTDP1 cells, no CPT, ATP luminescence, 48 h; also: nearly all actives have a fitted effect of over 55% in size
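Compound effects on proliferation are scored in DT40 Tdp1-/-;hTDP1 cells in the absence of CPT. ATP levels (CellTiter-Glo luminescence) are recorded after a ≥48 hr, 37 °C incubation.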
TDP1 cell CPT: growth inhibition of DT40 Tdp1-/-;hTDP1 cells with camptothecin (screen for TDP1 inhibitors); chicken DT40 Tdp1-/-;hTDP1 cells + 20 nM CPT, ATP luminescence, 48 h; Potency, µM (series often up to 46.2 µM), usual class: inhibitors; actives 12% (n = 420,000); AID 686979; also: nearly all actives have a fitted effect of over 55% in size
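Chicken DT40 Tdp1-/- cells stably complemented with human TDP1 were seeded at 400 cells/well in medium containing 20 nM camptothecin, exposed to pin-transferred compounds, and grown at 37 °C for at least 48 hr. Viability was read as ATP luminescence.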
Gal4-VP16 FLuc: Gal4-VP16 reporter inhibition counter-screen; AID 2546; Drosophila S2 Gal4-VP16 UAS-luciferase, luminescence, 20 h; actives 3.5% (n = 310,000); Potency, µM (top dose mostly 53.6 µM), hits mostly inhibitors;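 also: Gal4-VP16 expression switched on by copper sulfate through the metallothionein promoter; nearly all actives have a fitted effect of over 50% in size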
Hits are given with their value; . = inactive; ? = inconclusive; / = no result shown; [ ] = another dose, or the depositor's remark. An excerpt weighted towards active compounds, which were near 19% of everything screened. Calls follow the shape of the dose curve; as a rule, active = well fitted curve in the direction sought with a large enough effect; inconclusive = small, poorly fitted or top-dose-only effect, or another doubt; inactive = no such curve, though single readings can be large; an effect the other way counts as inactive or inconclusive.

SMILES	RORg inh	TDP1 block	TDP1 cell noCPT	TDP1 cell CPT	Gal4-VP16 FLuc
CN(C)C(=O)c1ccc(-c2nccc(Nc3ccc(F)cc3)n2)cc1	.	/	.	.	.
CCN1C(=O)[C@H]2[C@@H](c3ccc(OC)cc3)N3C(=O)CN(CC4CC4)C(=O)[C@@]3(C)[C@H]2C1=O	.	/	.	.	.
CC(Nc1ncnc2nc[nH]c12)c1ccccc1 (configuration not stated)	?	.	13µM	16.4µM	.
O=C1CC(Sc2ncccn2)C(=O)N1c1ccccc1 (configuration not stated)	?	.	?	14µM	.
Cc1cc(C(C)(C)C)oc1C(=O)N(CC(=O)NC1CCCC1)c1ccc(F)cc1	.	.	16.4µM	?	.[0.365 µM]
CO/N=C\CC(=O)Nc1ccc(Oc2ccccc2)cc1	.	.	1.3µM	1.5µM	.
Nc1nonc1OCCN1CCN(c2ccc([N+](=O)[O-])c3cccnc23)CC1	.	/	?	23µM	.
O=C(N/N=C/c1c[nH]c2ccccc12)c1cccc([N+](=O)[O-])c1	12.6µM	.	.	.	?
CCOc1cc(NC(=O)c2ccccn2)c(OCC)cc1NC(=O)c1ccc(C)cc1	.	.	3.3µM	5.2µM	.
CC1CCCC=CC2CC(OC(=O)CN(C)C)CC2C(O)C=CC(=O)O1 (configuration not stated)	/	/	1µM	0.92µM	/
Cc1ccc(CNC(=O)COC(=O)c2ccccc2OCC(=O)Nc2ccc(Br)cc2)cc1	/	/	.	.	/
C[C@H]1CN([C@@H](C)CO)S(=O)(=O)c2ccc(Br)cc2O[C@H]1CN(C)C(=O)NC1CCCCC1	/	/	.	?	/
Cc1ccccc1-c1noc(-c2ccc(N3CCCCC3)c([N+](=O)[O-])c2)n1	/	.	12µM	?	/
COc1cc(OC)cc(C(=O)Nc2cc(-c3nc4ccccc4s3)ccc2OC)c1	/	.	.	.	/
Cc1ncc(-c2ccc(F)cc2)c(C2CCCN(Cc3cccc(O)c3)C2)n1 (configuration not stated)	/	/	20.6µM	?	/
COC(=O)c1cc(Cc2ccc(N)c(C(=O)OC)c2)ccc1N	.	.	?	.	.
O=C(Nc1nc2c(s1)CCCC2)Oc1ccccc1	.	.	.	.	.
CCCCNCCCOc1cccc(Cl)c1Cl	.	.	?	15µM	.
O=C(CCc1nc2ccccc2[nH]1)Nc1ccc2c(c1)OCCO2	.	.	.	.	.
CON(C)C(=O)CCN(Cc1ccccc1)C(=O)OC(C)(C)C	/	.	?	?	/
CN(C)CCCN(C(=O)c1ccc(C(=O)c2ccccc2)cc1)c1nc2cc3c(cc2s1)OCO3	?	.	23.1µM	16.4µM	.
O=C(NCc1ccco1)C12CN(Cc3ccccc3)CC1C(c1ccc([N+](=O)[O-])cc1)=NO2 (configuration not stated)	.	.	?	16.4µM	.
O=C(/C(Cl)=C/Nc1ccc(Br)cn1)C(F)(F)F	.	.	.	.	.
O=C(NCc1ccncc1)c1csc([C@@H]2O[C@H](CO)[C@@H](O)[C@H]2O)n1	/	/	2.3µM	2.1µM	/
COC(=O)c1c(NC(=O)Cc2ccccc2)sc2c1CC(C)(C)NC2(C)C	.	/	?	?	.
SMILES	RORg inh	TDP1 block	TDP1 cell noCPT	TDP1 cell CPT	Gal4-VP16 FLuc
COc1ccccc1C(=O)NCCn1cc(SCC(=O)NCC2CCCO2)c2ccccc21 (configuration not stated)	.	.	?	?	.
COC(=O)c1ccc(COc2ccc(C(C)(C)C)cc2)o1	.	/	?	?	.
Cc1cc(O)ccc1N1C(=O)c2cccc3cc([N+](=O)[O-])cc(c23)C1=O	.	/	?	?	.
CCCC(=O)Nc1ccc(C2C(=O)c3ccccc3C2=O)cc1	11µM	/	?	16µM	11µM
Cc1ccc(-c2noc(CCC(=O)N(C)c3ccccc3C)n2)cc1	.	.	14.6µM	?	?
Cc1c(C(=O)O/N=C(\N)c2ccccn2)cccc1[N+](=O)[O-]	.	/	?	?	.
CC(=O)c1ccc(OC(=O)C2CC(=O)N(c3cccc(C)c3)C2)cc1 (configuration not stated)	.	.	.	.	.
CCOC(=O)c1ccc(-c2ccc(/C=C(\C#N)c3nc4ccc(C)cc4[nH]3)o2)cc1	/	.[12.3 µM]	2.6µM	23µM	/
COC(=O)[C@@]1(Cc2ccc(F)cc2)[C@H]2c3cc(C(=O)N(C)C)n(Cc4cc(C)n(C)n4)c3C[C@H]2CN1C(=O)c1ccccc1	.	.	?	?	.
NC(=O)/C(=C\c1ccccc1)NC(=O)c1ccc(NC(=O)c2ccccc2)cc1	.	.	.	.	.
O=C(CCN1C(=O)C2CC=CCC2C1=O)Nc1nc(-c2ccc(F)c(F)c2)cs1 (configuration not stated)	/	.	.	13µM	/
O=C(NCC1CCCCC1)c1ccco1	.	.	.	.	.
Cc1cc(Br)ccc1NC(=O)CNC(=O)CSc1n[nH]c(N)n1	.	.	.	.	.
O=C(N/N=C/c1cccs1)c1cc(-c2ccc(Cl)s2)[nH]n1	10µM	?	?	.	7.9µM
CCc1cnc2c(c1SCc1cc(OC)cc(OC)c1)c(=O)n(C)c(=O)n2C	/	.	?	?	/
CCCC(=O)Nc1nn(CC(C)C)c2nc3cc(C)ccc3cc12	.	/	.	.	.
CC1=NN(C(=O)c2ccc(Cn3cc(Br)c([N+](=O)[O-])n3)o2)C(O)(C(F)(F)F)C1 (configuration not stated)	4.5µM	.	2.6µM	3.3µM	11µM
CCCc1nn2c(=O)cc(COC(=O)c3cccc(NC(=O)COc4ccccc4C)c3)nc2s1	/	.	18.4µM	?	/
COc1ccc(-c2cc(C(F)(F)F)nc(S(=O)(=O)CCC(=O)N3CCOCC3)n2)cc1	8.9µM	.	12µM	6.5µM	?
CCOc1cc(C(=O)Nc2ccc(NC(=O)c3cc4ccccc4o3)c(OC)c2)cc(OCC)c1OCC	/	.[12.3 µM]	?	?	/
O=C(Nc1ccccc1N1CCOCC1)c1ccc(F)c(S(=O)(=O)N2CCOCC2)c1	/	.	.	?	/
CCOC(=O)c1ccc(NC(=O)CNC(=O)c2ccccc2)cc1	.	.	.	.	.
c1ccc(CO/N=C(\c2ccc(C3CC3)nc2)C2CC2)cc1	.	.	?	.	.
O=c1[nH]nc(-c2cc(-c3ccccc3)nc3ccccc23)o1	/	/	?	.	/
CCCCNC(=O)CSc1nc(CCC)nc2ccccc12	.	.	23µM	23µM	.
